Laboratory results reported in the supplement of paper PMC11732987, “Enantioselective OTUD7B fragment discovery through chemoproteomics screening and high-throughput optimisation” (Communications Chemistry, 2025).

How the values were obtained:
Assay in all cases: log2 ratio of Biotin-Ahx-Ub-VS probe labelling (fragment/DMSO); higher = less target engagement (more negative = stronger competition), active = hit call of the paper (q ≤ 0.05, log2 ratio ≤ -1)
Conditions in all cases: compound concentration: 200 uM; treatment time: 3 h
USP42 = target: T1, USP42 (UniProt Q9H9J4)
T1 sequence (whole entry): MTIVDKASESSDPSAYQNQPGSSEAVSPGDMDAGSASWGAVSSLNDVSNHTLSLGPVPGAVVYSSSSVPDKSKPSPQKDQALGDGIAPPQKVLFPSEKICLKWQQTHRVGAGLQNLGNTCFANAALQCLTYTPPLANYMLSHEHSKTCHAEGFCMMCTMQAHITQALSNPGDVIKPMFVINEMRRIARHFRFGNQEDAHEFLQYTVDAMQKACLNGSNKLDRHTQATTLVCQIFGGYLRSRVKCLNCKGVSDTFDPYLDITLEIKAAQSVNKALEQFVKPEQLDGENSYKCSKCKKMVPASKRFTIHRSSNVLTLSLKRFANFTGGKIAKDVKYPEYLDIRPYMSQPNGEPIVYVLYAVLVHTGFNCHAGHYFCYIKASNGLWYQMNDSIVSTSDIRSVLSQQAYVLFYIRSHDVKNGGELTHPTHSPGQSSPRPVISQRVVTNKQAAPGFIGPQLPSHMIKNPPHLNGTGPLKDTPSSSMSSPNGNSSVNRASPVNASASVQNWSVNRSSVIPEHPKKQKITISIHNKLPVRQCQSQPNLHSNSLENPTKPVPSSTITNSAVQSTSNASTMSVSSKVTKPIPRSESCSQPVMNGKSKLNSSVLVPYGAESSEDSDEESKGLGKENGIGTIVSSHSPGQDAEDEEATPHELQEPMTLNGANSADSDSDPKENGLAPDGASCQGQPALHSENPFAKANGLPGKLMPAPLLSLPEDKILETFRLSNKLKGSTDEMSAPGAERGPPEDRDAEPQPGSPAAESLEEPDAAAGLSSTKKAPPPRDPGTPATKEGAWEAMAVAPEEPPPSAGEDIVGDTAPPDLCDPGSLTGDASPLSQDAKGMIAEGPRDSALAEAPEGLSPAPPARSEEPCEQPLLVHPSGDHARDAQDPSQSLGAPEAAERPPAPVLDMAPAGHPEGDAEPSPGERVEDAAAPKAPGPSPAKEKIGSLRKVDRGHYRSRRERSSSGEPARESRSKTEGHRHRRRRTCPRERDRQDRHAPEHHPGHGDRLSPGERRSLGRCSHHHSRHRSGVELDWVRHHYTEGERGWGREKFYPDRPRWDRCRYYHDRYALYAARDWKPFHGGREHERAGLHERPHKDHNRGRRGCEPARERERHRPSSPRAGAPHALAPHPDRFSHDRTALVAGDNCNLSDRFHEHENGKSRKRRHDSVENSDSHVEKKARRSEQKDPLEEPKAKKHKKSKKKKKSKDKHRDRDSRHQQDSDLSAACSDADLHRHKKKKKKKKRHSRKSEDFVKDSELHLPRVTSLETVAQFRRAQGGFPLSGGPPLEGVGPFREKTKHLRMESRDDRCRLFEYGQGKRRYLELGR
Outline: (§1)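 Labelling with Biotin-Ahx-Ub-VS (0.5 µM final, 1 h) followed a 3 h triplicate treatment of HEK293T lysate (495 µg per sample, Tris/CHAPS/IGEPAL buffer with protease inhibitors) with fragment at 200 µM or vehicle. Labelled DUBs were NeutrAvidin-enriched, digested with LysC and trypsin, and run by diaPASEF LC-MS/MS. The values, average log2 fragment/vehicle ratios by unpaired t-test, come from global-median-normalised Spectronaut label-free quantities. Proteins with ≥2 unique peptides were used.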

USP46 = USP46 (UniProt P62068)
Sequence of USP46 (P62068 whole entry): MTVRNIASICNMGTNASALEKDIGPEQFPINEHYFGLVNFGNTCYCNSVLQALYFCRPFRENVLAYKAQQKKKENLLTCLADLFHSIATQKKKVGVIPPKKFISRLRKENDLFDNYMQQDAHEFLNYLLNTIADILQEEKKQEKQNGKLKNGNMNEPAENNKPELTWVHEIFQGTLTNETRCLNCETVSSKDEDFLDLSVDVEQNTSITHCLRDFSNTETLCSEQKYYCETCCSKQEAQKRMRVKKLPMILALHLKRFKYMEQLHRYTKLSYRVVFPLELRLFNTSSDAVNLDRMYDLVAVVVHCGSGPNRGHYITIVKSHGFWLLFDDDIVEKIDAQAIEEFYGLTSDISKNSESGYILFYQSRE
Outline: as §1

USP47 = target: T2, USP47 (UniProt Q96K76)
T2 sequence (whole entry): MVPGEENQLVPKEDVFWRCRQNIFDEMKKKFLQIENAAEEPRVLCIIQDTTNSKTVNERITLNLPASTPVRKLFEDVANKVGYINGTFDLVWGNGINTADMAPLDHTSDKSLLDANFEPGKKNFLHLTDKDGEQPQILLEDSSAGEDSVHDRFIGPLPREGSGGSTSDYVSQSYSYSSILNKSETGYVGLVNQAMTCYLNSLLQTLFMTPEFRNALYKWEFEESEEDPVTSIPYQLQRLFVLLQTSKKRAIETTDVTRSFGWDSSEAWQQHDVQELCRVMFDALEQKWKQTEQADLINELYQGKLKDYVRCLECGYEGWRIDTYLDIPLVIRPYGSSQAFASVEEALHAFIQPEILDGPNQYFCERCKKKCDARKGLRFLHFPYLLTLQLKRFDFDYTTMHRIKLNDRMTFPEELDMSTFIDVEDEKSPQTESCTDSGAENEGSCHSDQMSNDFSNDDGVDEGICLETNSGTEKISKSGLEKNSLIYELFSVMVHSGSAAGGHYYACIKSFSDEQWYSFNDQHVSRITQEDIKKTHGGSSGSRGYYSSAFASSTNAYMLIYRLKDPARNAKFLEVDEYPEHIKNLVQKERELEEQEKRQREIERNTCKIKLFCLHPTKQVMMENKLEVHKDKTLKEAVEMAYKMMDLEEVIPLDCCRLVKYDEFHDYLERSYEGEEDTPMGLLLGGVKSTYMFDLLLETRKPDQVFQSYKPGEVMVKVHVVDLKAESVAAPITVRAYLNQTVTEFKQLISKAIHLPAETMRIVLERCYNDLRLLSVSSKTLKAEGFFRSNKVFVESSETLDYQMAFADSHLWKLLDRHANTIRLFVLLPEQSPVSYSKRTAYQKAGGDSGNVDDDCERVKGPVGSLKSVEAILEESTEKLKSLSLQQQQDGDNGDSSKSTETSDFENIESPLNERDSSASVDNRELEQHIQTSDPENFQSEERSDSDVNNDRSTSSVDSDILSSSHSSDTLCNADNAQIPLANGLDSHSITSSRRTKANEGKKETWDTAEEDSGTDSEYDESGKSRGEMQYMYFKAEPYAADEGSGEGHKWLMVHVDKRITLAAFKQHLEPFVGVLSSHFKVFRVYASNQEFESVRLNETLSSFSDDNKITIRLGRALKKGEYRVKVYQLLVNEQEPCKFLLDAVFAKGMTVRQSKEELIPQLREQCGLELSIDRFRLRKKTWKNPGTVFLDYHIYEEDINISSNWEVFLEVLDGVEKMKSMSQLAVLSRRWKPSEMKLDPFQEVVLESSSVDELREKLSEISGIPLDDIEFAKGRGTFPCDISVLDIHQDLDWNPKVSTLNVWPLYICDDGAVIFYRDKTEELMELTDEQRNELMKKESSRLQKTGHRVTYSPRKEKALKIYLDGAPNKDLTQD
Outline: as §1

USP48 = target: T3, USP48 (UniProt Q86UV5)
T3 sequence (whole entry): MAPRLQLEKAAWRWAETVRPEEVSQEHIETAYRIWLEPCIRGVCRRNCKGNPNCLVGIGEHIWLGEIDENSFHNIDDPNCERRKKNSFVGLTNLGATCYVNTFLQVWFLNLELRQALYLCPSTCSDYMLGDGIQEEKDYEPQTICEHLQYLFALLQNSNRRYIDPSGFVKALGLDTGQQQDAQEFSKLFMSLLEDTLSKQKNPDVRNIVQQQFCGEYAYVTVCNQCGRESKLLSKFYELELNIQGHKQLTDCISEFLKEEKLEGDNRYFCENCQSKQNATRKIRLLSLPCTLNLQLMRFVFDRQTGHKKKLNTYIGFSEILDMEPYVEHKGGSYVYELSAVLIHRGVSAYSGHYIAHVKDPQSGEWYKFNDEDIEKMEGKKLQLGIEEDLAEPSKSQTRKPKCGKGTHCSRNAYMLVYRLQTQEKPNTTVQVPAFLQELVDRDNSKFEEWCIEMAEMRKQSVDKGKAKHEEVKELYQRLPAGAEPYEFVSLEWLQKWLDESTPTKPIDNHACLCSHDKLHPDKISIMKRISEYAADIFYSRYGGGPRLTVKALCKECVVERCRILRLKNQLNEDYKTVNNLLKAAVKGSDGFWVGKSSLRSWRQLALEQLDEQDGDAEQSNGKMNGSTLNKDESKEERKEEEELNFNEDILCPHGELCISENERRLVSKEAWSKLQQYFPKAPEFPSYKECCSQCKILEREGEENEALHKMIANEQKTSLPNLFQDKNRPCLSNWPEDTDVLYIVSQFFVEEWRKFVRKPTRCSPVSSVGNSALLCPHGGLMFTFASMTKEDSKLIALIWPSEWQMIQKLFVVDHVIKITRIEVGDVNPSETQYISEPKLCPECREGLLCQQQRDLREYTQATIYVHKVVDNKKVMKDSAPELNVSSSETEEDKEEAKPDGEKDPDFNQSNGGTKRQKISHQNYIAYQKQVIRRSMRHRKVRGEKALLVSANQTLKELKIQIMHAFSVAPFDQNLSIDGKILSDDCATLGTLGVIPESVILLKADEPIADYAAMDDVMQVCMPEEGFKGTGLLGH
Outline: as §1

USP5 = target: T4, USP5 (UniProt P45974)
T4 sequence (whole entry): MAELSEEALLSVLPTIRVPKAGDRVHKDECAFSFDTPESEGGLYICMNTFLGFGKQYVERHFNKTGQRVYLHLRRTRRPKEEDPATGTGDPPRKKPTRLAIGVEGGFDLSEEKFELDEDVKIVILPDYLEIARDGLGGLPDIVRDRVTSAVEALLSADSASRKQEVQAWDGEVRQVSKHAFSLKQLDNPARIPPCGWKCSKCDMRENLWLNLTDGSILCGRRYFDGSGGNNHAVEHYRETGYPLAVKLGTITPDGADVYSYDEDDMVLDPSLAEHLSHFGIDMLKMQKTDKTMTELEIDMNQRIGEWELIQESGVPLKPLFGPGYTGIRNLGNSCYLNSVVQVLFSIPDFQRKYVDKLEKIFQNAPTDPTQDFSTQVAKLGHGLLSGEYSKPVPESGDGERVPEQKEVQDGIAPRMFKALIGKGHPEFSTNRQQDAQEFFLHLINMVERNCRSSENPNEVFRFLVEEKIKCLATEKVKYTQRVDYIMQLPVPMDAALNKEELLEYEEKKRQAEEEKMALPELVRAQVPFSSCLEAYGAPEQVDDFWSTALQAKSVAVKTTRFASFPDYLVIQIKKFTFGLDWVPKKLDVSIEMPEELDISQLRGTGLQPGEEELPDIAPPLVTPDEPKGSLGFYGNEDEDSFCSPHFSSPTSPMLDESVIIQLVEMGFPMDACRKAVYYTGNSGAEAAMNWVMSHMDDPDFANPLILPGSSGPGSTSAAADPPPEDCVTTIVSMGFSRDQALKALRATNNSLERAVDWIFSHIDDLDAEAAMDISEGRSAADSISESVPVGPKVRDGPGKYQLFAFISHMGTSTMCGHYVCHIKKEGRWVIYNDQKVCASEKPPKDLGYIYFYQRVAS
Outline: as §1

USP54 = USP54 (UniProt Q70EL1)
Outline: as §1

USP7 = USP7 (UniProt Q93009)
Sequence of USP7 (Q93009 whole entry, looked up): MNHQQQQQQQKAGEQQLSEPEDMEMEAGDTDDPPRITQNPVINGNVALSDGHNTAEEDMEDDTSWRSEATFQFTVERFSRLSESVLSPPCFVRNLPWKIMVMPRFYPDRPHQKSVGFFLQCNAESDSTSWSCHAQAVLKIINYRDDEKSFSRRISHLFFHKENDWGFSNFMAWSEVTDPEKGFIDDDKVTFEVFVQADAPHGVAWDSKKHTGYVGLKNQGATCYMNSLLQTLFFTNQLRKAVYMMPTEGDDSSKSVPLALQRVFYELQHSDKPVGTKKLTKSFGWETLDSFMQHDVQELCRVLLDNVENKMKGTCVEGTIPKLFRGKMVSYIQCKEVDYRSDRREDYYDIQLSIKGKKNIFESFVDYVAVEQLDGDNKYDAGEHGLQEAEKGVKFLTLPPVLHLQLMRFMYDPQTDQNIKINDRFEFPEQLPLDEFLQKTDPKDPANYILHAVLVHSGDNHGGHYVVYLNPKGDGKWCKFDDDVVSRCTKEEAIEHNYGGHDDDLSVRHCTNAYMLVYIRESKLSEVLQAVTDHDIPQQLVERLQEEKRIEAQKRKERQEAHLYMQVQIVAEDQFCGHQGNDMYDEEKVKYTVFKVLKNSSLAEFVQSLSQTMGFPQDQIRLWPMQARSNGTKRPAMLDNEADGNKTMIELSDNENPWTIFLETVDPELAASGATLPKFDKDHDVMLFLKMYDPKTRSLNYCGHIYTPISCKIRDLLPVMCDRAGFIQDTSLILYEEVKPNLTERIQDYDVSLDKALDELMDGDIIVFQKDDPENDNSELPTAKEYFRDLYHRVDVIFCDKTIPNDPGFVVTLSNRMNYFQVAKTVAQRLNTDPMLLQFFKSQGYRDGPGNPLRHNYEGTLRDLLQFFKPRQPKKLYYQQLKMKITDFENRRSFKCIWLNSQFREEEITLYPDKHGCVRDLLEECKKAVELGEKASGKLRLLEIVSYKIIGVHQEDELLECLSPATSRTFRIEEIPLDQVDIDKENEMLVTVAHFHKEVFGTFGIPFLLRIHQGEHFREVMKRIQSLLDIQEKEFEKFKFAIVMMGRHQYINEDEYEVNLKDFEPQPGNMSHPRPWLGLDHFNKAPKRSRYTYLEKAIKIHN
Outline: as §1

USP8 = target: T5, USP8 (UniProt P40818)
T5 sequence (whole entry): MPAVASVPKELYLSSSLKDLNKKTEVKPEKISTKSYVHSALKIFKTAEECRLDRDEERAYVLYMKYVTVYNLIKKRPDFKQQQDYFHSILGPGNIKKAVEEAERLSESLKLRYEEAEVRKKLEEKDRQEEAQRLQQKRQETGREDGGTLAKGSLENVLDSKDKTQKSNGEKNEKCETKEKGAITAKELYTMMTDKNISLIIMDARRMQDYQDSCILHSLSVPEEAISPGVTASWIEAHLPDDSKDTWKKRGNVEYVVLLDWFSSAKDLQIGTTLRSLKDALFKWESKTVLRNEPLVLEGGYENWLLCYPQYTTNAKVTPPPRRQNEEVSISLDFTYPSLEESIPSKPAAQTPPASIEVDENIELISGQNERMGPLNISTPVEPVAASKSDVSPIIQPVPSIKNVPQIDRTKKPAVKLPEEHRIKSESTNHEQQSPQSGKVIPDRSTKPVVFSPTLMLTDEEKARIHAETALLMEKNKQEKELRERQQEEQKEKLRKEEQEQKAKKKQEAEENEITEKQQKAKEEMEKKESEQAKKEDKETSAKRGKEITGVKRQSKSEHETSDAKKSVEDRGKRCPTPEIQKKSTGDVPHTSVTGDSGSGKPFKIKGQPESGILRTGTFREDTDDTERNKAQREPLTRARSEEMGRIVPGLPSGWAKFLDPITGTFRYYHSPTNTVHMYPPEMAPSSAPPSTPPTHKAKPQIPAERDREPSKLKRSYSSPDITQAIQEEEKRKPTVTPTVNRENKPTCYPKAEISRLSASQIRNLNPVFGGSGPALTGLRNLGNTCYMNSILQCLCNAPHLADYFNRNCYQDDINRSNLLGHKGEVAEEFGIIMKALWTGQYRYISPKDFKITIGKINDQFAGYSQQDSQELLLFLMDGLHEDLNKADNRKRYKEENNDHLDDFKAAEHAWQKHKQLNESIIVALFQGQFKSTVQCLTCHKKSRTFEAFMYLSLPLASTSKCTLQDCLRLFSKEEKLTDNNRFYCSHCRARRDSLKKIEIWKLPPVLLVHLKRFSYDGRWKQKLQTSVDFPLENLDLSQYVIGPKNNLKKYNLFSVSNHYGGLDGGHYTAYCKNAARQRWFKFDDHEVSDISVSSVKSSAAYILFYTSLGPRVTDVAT
Outline: as §1

USP9X = USP9X (UniProt Q93008)
Sequence of USP9X (Q93008 whole entry): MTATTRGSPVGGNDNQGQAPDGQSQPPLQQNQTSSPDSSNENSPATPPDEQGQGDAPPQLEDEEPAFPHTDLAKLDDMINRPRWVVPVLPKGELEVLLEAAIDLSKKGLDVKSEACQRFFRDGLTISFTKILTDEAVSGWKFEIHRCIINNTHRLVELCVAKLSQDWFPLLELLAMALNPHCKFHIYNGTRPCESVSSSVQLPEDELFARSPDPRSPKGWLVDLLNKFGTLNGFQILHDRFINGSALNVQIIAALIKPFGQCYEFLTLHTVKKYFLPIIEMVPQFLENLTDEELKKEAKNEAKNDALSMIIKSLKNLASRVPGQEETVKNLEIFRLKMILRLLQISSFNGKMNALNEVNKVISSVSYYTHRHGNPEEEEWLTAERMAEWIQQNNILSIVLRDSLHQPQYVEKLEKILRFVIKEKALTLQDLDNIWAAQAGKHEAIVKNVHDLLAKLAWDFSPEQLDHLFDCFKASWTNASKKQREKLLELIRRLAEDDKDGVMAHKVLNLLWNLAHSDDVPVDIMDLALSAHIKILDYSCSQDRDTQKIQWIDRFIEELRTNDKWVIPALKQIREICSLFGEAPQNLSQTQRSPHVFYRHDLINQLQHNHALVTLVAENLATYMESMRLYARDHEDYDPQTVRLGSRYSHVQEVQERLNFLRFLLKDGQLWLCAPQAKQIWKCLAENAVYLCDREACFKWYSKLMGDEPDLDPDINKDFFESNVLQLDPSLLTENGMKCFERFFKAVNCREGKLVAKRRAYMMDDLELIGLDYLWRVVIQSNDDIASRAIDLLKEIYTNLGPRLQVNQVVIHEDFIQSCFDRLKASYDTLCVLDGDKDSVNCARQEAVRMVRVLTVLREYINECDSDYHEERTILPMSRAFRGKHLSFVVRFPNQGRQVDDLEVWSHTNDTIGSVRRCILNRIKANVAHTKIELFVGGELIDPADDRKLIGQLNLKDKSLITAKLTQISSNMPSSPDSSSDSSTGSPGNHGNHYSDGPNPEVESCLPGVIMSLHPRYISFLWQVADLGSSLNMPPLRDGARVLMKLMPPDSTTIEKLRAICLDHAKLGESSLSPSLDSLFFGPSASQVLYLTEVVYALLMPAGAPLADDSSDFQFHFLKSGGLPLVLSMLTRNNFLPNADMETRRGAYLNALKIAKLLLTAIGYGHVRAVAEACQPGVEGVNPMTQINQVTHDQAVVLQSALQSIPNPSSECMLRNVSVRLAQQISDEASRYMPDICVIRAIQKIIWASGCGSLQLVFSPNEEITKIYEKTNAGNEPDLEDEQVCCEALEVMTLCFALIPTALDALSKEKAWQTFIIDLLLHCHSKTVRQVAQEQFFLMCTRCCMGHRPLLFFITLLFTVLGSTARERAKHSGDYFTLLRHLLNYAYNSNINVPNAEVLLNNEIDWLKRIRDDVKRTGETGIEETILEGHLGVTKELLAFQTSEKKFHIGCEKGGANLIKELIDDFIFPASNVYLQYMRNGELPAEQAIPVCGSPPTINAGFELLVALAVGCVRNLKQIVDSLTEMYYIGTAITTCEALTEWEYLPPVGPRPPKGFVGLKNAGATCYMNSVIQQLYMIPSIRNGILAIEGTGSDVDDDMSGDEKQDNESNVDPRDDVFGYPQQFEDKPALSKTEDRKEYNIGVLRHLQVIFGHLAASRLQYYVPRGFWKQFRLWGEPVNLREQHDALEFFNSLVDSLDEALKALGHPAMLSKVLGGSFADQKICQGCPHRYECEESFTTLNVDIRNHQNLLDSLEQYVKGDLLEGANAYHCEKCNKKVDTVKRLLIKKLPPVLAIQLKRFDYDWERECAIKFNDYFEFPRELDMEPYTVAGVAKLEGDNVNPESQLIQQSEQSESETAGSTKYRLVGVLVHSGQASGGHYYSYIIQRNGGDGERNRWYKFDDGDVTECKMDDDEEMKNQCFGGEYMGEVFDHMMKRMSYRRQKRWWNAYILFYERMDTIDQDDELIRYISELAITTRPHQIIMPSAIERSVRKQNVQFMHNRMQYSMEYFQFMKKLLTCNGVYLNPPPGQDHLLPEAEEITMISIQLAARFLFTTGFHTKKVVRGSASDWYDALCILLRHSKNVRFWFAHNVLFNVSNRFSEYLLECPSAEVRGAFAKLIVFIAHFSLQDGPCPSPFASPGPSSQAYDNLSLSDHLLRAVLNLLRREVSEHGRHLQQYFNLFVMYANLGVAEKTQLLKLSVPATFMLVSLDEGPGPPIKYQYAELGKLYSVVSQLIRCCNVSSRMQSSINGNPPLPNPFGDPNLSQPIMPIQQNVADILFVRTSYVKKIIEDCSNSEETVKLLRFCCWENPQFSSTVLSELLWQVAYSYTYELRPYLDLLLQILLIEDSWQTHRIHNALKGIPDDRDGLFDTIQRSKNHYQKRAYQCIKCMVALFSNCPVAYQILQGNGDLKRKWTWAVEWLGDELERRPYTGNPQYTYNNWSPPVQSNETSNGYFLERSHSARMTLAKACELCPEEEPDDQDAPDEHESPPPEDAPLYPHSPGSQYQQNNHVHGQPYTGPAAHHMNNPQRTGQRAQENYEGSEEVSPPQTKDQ
Outline: as §1

UniProt O00487 = target: UniProt O00487
Sequence of UniProt O00487 (O00487 whole entry): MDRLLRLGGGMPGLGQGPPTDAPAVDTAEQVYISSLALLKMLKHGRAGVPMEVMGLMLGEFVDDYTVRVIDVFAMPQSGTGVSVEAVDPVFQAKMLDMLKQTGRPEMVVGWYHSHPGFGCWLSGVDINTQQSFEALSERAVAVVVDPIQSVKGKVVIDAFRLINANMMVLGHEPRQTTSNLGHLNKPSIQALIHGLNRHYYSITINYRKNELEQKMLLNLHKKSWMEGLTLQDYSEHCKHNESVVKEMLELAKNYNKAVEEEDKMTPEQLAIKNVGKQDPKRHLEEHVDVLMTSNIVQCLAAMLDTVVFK
Outline: as §1

Measured: log2 ratio of Biotin-Ahx-Ub-VS probe labelling

CC(NC(=O)CCl)c1cccc(Cl)c1 (stereo not given)
inactive: USP42 -0.459 | USP46 -0.115 | USP47 -0.252 | USP48 -0.283 | USP5 0.0893 | USP54 0.882 | USP7 -0.385 | USP8 -0.413 | USP9X -0.388 | UniProt O00487 -0.18
